About 79,000 compounds went through this panel and 15% of them were active in at least one assay; those are over-represented in the sample as a whole. Active and inactive are the calls of the source. Cut-off read from the data, not from the text of the source: active = growth inhibition above about 70%; inactive = the rest.
Assays:
[1] = NCI Yeast Anticancer Drug Screen. Data for the rad52 strain (AID 147);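 note: 0% = growth of vehicle-treated control cultures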; conditions: S. cerevisiae rad52 mutant growth inhibition, active compounds read high
Method in brief: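 Here a repair-compromised yeast strain receives each compound; its growth is then quantified and normalised to vehicle-only controls.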

[2] = NCI Yeast Anticancer Drug Screen. Data for the wt1 strain (AID 149);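 note: 0% = growth of vehicle-treated wt1 cultures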; conditions: S. cerevisiae wt1 strain (SPY 50644) growth inhibition, active compounds read high
Method in brief: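 Readout: yeast growth inhibition, normalised to vehicle controls, in the wt1 strain exposed to test compounds.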

[3] = NCI Yeast Anticancer Drug Screen. Data for the rad50EPP+ strain (AID 151);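 note: 0% = growth of vehicle-treated control cultures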; conditions: S. cerevisiae rad50 mutant strain, active compounds read high
Method in brief: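 Read-out is yeast growth inhibition relative to vehicle; cells used were the rad50EPP+ strain.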

[4] = NCI Yeast Anticancer Drug Screen. Data for the mgt1 strain (AID 153); conditions: S. cerevisiae mgt1 mutant growth inhibition, active compounds read high
Method in brief: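 Measured: inhibition of mgt1 yeast growth by compound, normalized to vehicle-treated cultures.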

[5] = NCI Yeast Anticancer Drug Screen. Data for the rad50 strain (AID 155);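 note: 0% = growth of vehicle-only cultures of the same strain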; conditions: S. cerevisiae rad50 strain growth inhibition, active compounds read high
Method in brief: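 Compounds were tested on a yeast strain with an engineered DNA damage repair alteration; the reported value is growth inhibition normalised to vehicle treatment.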

[6] = NCI Yeast Anticancer Drug Screen. Data for the mec2-1 strain (AID 157); conditions: S. cerevisiae mec2-1 strain, active compounds read high
Method in brief: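 Using mec2-1 yeast: add compound, measure growth, express inhibition versus vehicle-treated cultures.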

[7] = NCI Yeast Anticancer Drug Screen. Data for the rad14 strain (AID 159);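 note: 0% = growth of vehicle-treated control cultures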; conditions: S. cerevisiae rad14 strain growth inhibition, active compounds read high
Method in brief: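 Compound-treated yeast with a defined DNA-repair lesion; growth inhibition normalised to vehicle-treated cultures.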

[8] = NCI Yeast Anticancer Drug Screen. Data for the sgs1 mgt1 strain (AID 161);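 note: 0% = growth of cultures given vehicle only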; conditions: S. cerevisiae sgs1 mgt1 strain, active compounds read high
Method in brief: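 Percent growth inhibition was derived by comparing compound-exposed mutant yeast with vehicle-exposed cultures. The strain carries alterations in DNA damage repair.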

[9] = NCI Yeast Anticancer Drug Screen. Data for the CLN2oe strain (AID 163);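 note: 0% = growth of vehicle-only control cultures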; conditions: S. cerevisiae CLN2oe strain, active compounds read high
Method in brief: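 Whole-cell yeast growth assay. A strain engineered for altered cell-cycle control received compound, and inhibition relative to vehicle-treated cultures was recorded.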

[10] = NCI Yeast Anticancer Drug Screen. Data for the cln2 rad14 strain (AID 165);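 note: 0% = growth equal to vehicle treated cultures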; conditions: S. cerevisiae cln2 rad14 strain, active compounds read high
Method in brief: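 Yeast strain cln2 rad14, bearing defects in cell cycle control and DNA repair, serves as the test system; values reflect growth inhibition compared with vehicle.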

[11] = NCI Yeast Anticancer Drug Screen. Data for the bub3 strain (AID 167); conditions: S. cerevisiae bub3 mutant strain, active compounds read high
Method in brief: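 Growth of a checkpoint-deficient yeast mutant is measured after compound exposure. Values represent inhibition relative to vehicle.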

[12] = NCI Yeast Anticancer Drug Screen. Data for the wt2 strain (AID 169);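 note: 0% = growth of vehicle-treated yeast cultures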; conditions: S. cerevisiae wt2 strain growth inhibition, active compounds read high
Method in brief: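 Treated yeast vs. vehicle-treated yeast: growth inhibition determined.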

[13] = NCI Yeast Anticancer Drug Screen. Data for the mlh1 strain (AID 171);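 note: 0% = growth of vehicle-treated control cultures of the same strain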; conditions: S. cerevisiae mlh1 strain growth inhibition, active compounds read high
Method in brief: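 A yeast strain with a defined genetic lesion serves as the test organism. Cultures receive compound or vehicle, and growth is measured.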

[14] = NCI Yeast Anticancer Drug Screen. Data for the sgs1 strain (AID 173);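 note: 0% = growth of vehicle-only control cultures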; conditions: S. cerevisiae sgs1 mutant, active compounds read high
Method in brief: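 A genetically defined yeast mutant is incubated with the test compound, and its growth is compared to that of the same strain given vehicle.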

[15] = NCI Yeast Anticancer Drug Screen. Data for the mlh1 rad18 strain (AID 175); conditions: S. cerevisiae mlh1 rad18 strain growth inhibition, active compounds read high
Method in brief: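 Steps: expose repair-defective yeast to compound; measure growth; express inhibition against vehicle-treated controls.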

[16] = NCI Yeast Anticancer Drug Screen. Data for the rad18 strain (AID 177); conditions: S. cerevisiae rad18 mutant growth inhibition, active compounds read high
Method in brief: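 Measured value is growth inhibition of a yeast strain bearing a DNA repair alteration, referenced to vehicle-treated cells.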

[17] = at 5.0 µM (retest, dose inferred, filed as 0.5)
[18] = at 50.0 µM (retest, dose inferred, filed as 5.0)

Measured: growth inhibition

OC(/C=C/c1ccccc1)(Cc1cc(-c2ccccc2)n[nH]1)c1ccccc1 (stereo unspecified)
active: [5]; [18] 97% | [5]; at 50.0 µM 98.6% | [6]; [18] 97% | [6]; at 50.0 µM 99.1% | [8]; [18] 97% | [8]; at 50.0 µM 97.8% | [10]; [18] 94% | [10]; at 50.0 µM 98.3% | [11]; [18] 98% | [11]; at 50.0 µM 99.2% | [15]; [18] 97% | [15]; at 50.0 µM 98.7%
inactive: [1]; at 1.2 µM 14% | [1]; at 3.7 µM 14% | [1]; at 11.0 µM 11% | [1]; at 33.0 µM 14% | [1]; at 100.0 µM 9% | [2]; at 1.2 µM 9% | [2]; at 3.7 µM 5% | [2]; at 11.0 µM 7% | [2]; at 33.0 µM 8% | [2]; at 100.0 µM 9% | [3]; at 1.2 µM 12% | [3]; at 3.7 µM 11% | [3]; at 11.0 µM 14% | [3]; at 33.0 µM 13% | [3]; at 100.0 µM 13% | [4]; at 1.2 µM 9% | [4]; at 3.7 µM 12% | [4]; at 11.0 µM 10% | [4]; at 33.0 µM 12% | [4]; at 100.0 µM 13% | [5]; at 1.2 µM 8% | [5]; at 3.7 µM 7% | [5]; [17] -3% | [5]; at 11.0 µM 4% | [5]; at 33.0 µM 11% | [5]; at 100.0 µM 8% | [6]; at 1.2 µM 9% | [6]; at 3.7 µM 11% | [6]; [17] 1% | [6]; at 11.0 µM 12% | [6]; at 33.0 µM 13% | [6]; at 100.0 µM 12% | [7]; at 1.2 µM 15% | [7]; at 3.7 µM 15% | [7]; at 11.0 µM 13% | [7]; at 33.0 µM 17% | [7]; at 100.0 µM 16% | [8]; [17] 17% | [9]; at 1.2 µM 23% | [9]; at 3.7 µM 24% | [9]; at 11.0 µM 24% | [9]; at 33.0 µM 26% | [9]; at 100.0 µM 24% | [10]; [17] -19% | [11]; at 1.2 µM 3% | [11]; at 3.7 µM 3% | [11]; [17] -10% | [11]; at 11.0 µM 2% | [11]; at 33.0 µM 7% | [11]; at 100.0 µM 6% | [12]; at 1.2 µM -11% | [12]; at 3.7 µM -8% | [12]; at 11.0 µM -15% | [12]; at 33.0 µM -8% | [12]; at 100.0 µM -14% | [13]; at 1.2 µM 10% | [13]; at 3.7 µM 12% | [13]; at 11.0 µM 12% | [13]; at 33.0 µM 13% | [13]; at 100.0 µM 14% | [14]; at 1.2 µM -9% | [14]; at 3.7 µM 6% | [14]; at 11.0 µM 4% | [14]; at 33.0 µM 9% | [14]; at 100.0 µM 1% | [15]; [17] 18% | [16]; at 1.2 µM 12% | [16]; at 3.7 µM 12% | [16]; at 11.0 µM 11% | [16]; at 33.0 µM 15% | [16]; at 100.0 µM 24%

O=C(COC(=O)c1ccccc1)c1ccc(Br)cc1
active: [1]; at 33.0 µM 99% | [1]; at 100.0 µM 98% | [2]; at 33.0 µM 99% | [2]; at 100.0 µM 97% | [3]; at 1.2 µM 75% | [3]; at 3.7 µM 93% | [3]; at 11.0 µM 99% | [3]; at 33.0 µM 99% | [3]; at 100.0 µM 97% | [4]; at 33.0 µM 99% | [4]; at 100.0 µM 98% | [5]; at 33.0 µM 98% | [5]; [18] 99% | [5]; at 50.0 µM 98.8% | [5]; at 100.0 µM 97% | [6]; at 33.0 µM 99% | [6]; [18] 99% | [6]; at 50.0 µM 99.3% | [6]; at 100.0 µM 99% | [7]; at 33.0 µM 99% | [7]; at 100.0 µM 98% | [8]; [18] 99% | [8]; at 50.0 µM 99.4% | [9]; at 33.0 µM 99% | [9]; at 100.0 µM 97% | [10]; [18] 99% | [10]; at 50.0 µM 98.8% | [11]; at 11.0 µM 100% | [11]; at 33.0 µM 99% | [11]; [18] 99% | [11]; at 50.0 µM 99.7% | [11]; at 100.0 µM 99% | [12]; at 11.0 µM 96% | [12]; at 33.0 µM 100% | [12]; at 100.0 µM 99% | [13]; at 33.0 µM 99% | [13]; at 100.0 µM 98% | [15]; [18] 99% | [15]; at 50.0 µM 99.2% | [16]; at 33.0 µM 99% | [16]; at 100.0 µM 98%
inactive: [1]; at 1.2 µM 14% | [1]; at 3.7 µM 20% | [1]; at 11.0 µM 45% | [2]; at 1.2 µM 2% | [2]; at 3.7 µM -4% | [2]; at 11.0 µM 8% | [4]; at 1.2 µM 5% | [4]; at 3.7 µM 13% | [4]; at 11.0 µM 22% | [5]; at 1.2 µM 17% | [5]; at 3.7 µM 23% | [5]; [17] 31% | [5]; at 11.0 µM 68% | [6]; at 1.2 µM 4% | [6]; at 3.7 µM 7% | [6]; [17] 67% | [6]; at 11.0 µM 17% | [7]; at 1.2 µM 16% | [7]; at 3.7 µM 18% | [7]; at 11.0 µM 30% | [8]; [17] 58% | [9]; at 1.2 µM 0% | [9]; at 3.7 µM 13% | [9]; at 11.0 µM 64% | [10]; [17] 12% | [11]; at 1.2 µM 49% | [11]; at 3.7 µM 65% | [11]; [17] 41% | [12]; at 1.2 µM 16% | [12]; at 3.7 µM 63% | [13]; at 1.2 µM 12% | [13]; at 3.7 µM 17% | [13]; at 11.0 µM 38% | [15]; [17] 34% | [16]; at 1.2 µM 15% | [16]; at 3.7 µM 17% | [16]; at 11.0 µM 37%

From PubChem BioAssay (NCI)
